Where “and” joins values, the source holds several entries; their conditions need not be identical. Identical values can stand only once. Out of some 5,500 compounds screened, about 2,000 (36%) were called active. Another 18% or so got no clear call; they are omitted. Cut-off read from the data, not from the text of the source: active = normalized growth mostly below about 0.91 (no sharp cut-off); inconclusive = no clear call, values can overlap the other calls; inactive = mostly above about 0.92. This is one part of the list.
Assay: chemical genetic growth profiling, strain panel (AID 1159580);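 note: tested at 20 µM; growth read once vehicle control cultures reached saturation at 30 °C; 1 = growth at the plate median or of vehicle wells; lower values mean less growth of the strain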
Conditions: S. cerevisiae deletion strains, growth OD

Measured: normalized growth

NC12CC3CC(CC(C3)C1)C2
inactive: locus YAL021C, strain ccr4, active compounds read low 0.977 | locus YAL026C, strain drs2, active compounds read low 0.996 | locus YAL030W, strain snc1, active compounds read low 1.01 | locus YAL040C, strain CLN3, active compounds read low 0.968 | locus YBL061C, strain skt5, active compounds read low 1.01 | locus YBR009C, strain hhf1, active compounds read low 0.99 | locus YBR021W, strain FUR4, active compounds read low 0.992 | locus YBR023C, strain chs3, active compounds read low 1.01 | locus YBR171W, strain sec66, active compounds read low 1.01 | locus YBR229C, strain ROT2, active compounds read low 1 | locus YBR231C, strain swc5, active compounds read low 1.03 | locus YBR279W, strain paf1, active compounds read low 0.994 | locus YCL011C, strain gbp2, active compounds read low 0.985 | locus YCL016C, strain dcc1, active compounds read low 0.977 | locus YCL029C, strain bik1, active compounds read low 1.02 | locus YCL061C, strain MRC1 (second series), active compounds read low 0.991 | locus YCL061C, strain MRC1, active compounds read low 1.04 | locus YCL069W, strain vba3, active compounds read low 1.01 | locus YCR088W, strain abp1, active compounds read low 1.01 | locus YDL005C, strain med2, active compounds read low 0.987 | locus YDL035C, strain GPR1, active compounds read low 1.01 | locus YDL040C, strain nat1, active compounds read low 1 | locus YDL074C, strain BRE1, active compounds read low 1.02 | locus YDL101C, strain DUN1, active compounds read low 1.02 | locus YDL134C, strain PPH21, active compounds read low 1 | locus YDL185W, strain tfp1, active compounds read low 1.02 | locus YDL192W, strain arf1, active compounds read low 1.03 | locus YDR001C, strain nth1, active compounds read low 0.995 | locus YDR069C, strain doa4, active compounds read low 1.01 | locus YDR101C, strain arx1, active compounds read low 1.03 | locus YDR137W, strain rgp1, active compounds read low 1.03 | locus YDR150W, strain NUM1, active compounds read low 0.992 | locus YDR159W, strain sac3, active compounds read low 0.989 | locus YDR162C, strain NBP2, active compounds read low 1.02 | locus YDR195W, strain ref2 1 | locus YDR297W, strain sur2, active compounds read low 1.01 | locus YDR318W, strain mcm21, active compounds read low 1.02 | locus YDR334W, strain swr1, active compounds read low 0.994 | locus YDR335W, strain msn5, active compounds read low 1.01 | locus YDR363W, strain ESC2, active compounds read low 1.04 | locus YDR388W, active compounds read low 1.02 | locus YDR392W, strain spt3, active compounds read low 0.96 | locus YDR502C, strain sam2, active compounds read low 1.01 | locus YEL003W, strain gim4, active compounds read low 1.03 | locus YEL037C, strain rad23, active compounds read low 0.995 | locus YEL061C, strain CIN8 (second series), active compounds read low 0.998 | locus YEL061C, strain CIN8, active compounds read low 1.01 | locus YER002W, strain NOP16, active compounds read low 0.993 | locus YER015W, strain faa2, active compounds read low 1.01 | locus YER016W, strain bim1, active compounds read low 0.996 | locus YER110C, active compounds read low 1.03 | locus YER111C, strain swi4, active compounds read low 0.998 | locus YER155C, strain BEM2 (second series), active compounds read low 1.05 | locus YER155C, strain BEM2, active compounds read low 0.998 | locus YER167W, strain BCK2, active compounds read low 1 | locus YFR010W, strain ubp6, active compounds read low 1.01 | locus YGL078C, strain dbp3, active compounds read low 1.02 | locus YGL086W, strain mad1, active compounds read low 1.01 | locus YGL167C, strain pmr1, active compounds read low 1 | locus YGL173C, strain kem1, active compounds read low 1.03 | locus YGL227W, strain vid30, active compounds read low 1 | locus YGL240W, strain doc1, active compounds read low 1.04 | locus YGL248W, strain PDE1, active compounds read low 1.03 | locus YGL253W, strain hxk2, active compounds read low 0.98 | locus YGR078C, strain PAC10, active compounds read low 0.999 | locus YGR135W, strain pre9, active compounds read low 1.01 | locus YGR229C, strain SMI1, active compounds read low 1.01 | locus YGR252W, strain gcn5, active compounds read low 1.03 | locus YHR013C, strain ard1, active compounds read low 1 | locus YHR027C, strain rpn1, active compounds read low 0.996 | locus YHR030C, strain SLT2, active compounds read low 1 | locus YHR079C, strain IRE1 (second series), active compounds read low 1.03 | locus YHR079C, strain IRE1, active compounds read low 1.02 | locus YHR094C, strain hxt1, active compounds read low 1.01 | locus YHR129C, strain ARP1, active compounds read low 1.01 | locus YHR142W, strain chs7, active compounds read low 0.995 | locus YHR200W, strain rpn10, active compounds read low 1.02 | locus YIL066C, strain RNR3, active compounds read low 1.02 | locus YIL073C, strain SPO22, active compounds read low 1.11 | locus YIL125W, strain kgd1, active compounds read low 1.02 | locus YIR030C, strain dcg1, active compounds read low 1.02 | locus YJL092W, strain hpr5, active compounds read low 1.01 | locus YJL095W, strain BCK1 (second series), active compounds read low 1.01 | locus YJL095W, strain BCK1, active compounds read low 1.02 and 1.03 | locus YJL115W, strain asf1, active compounds read low 0.999 | locus YJL129C, strain trk1, active compounds read low 1.01 | locus YJL134W, strain LCB3, active compounds read low 1.01 | locus YJL154C, strain vps35, active compounds read low 0.998 | locus YJL164C, strain tpk1, active compounds read low 0.98 | locus YJL166W, strain qcr8, active compounds read low 1.04 | locus YJL168C, strain set2, active compounds read low 1.02 | locus YJL187C, strain SWE1 (second series), active compounds read low 1.03 | locus YJL187C, strain SWE1, active compounds read low 1.01 | locus YJR043C, strain POL32, active compounds read low 0.986 | locus YJR066W, strain TOR1, active compounds read low 0.988 | locus YJR075W, strain HOC1, active compounds read low 1.02 | locus YKL009W, strain mrt4, active compounds read low 1.02 | locus YKL068W, active compounds read low 1.01 | locus YKL085W, strain MDH1 (second series), active compounds read low 1.01 | locus YKL085W, strain MDH1, active compounds read low 1.01 | locus YKL160W, strain elf1, active compounds read low 1.02 | locus YKR001C, strain vps1, active compounds read low 1.01 | locus YKR026C, strain gcn3, active compounds read low 1 | locus YKR091W, strain srl3, active compounds read low 1 | locus YLL001W, strain dnm1, active compounds read low 1.02 | locus YLL026W, active compounds read low 1.01 | locus YLL041C, strain sdh2, active compounds read low 0.993 | locus YLR027C, strain aat2, active compounds read low 1.01 | locus YLR039C, strain RIC1, active compounds read low 1.04 | locus YLR058C, strain SHM2, active compounds read low 1.02 | locus YLR102C, strain apc9, active compounds read low 1.02 | locus YLR113W, strain HOG1, active compounds read low 1.04 | locus YLR221C, strain rsa3, active compounds read low 0.986 | locus YLR258W, strain gsy2, active compounds read low 0.993 | locus YLR262C, strain YPT6 (second series), active compounds read low 1.03 | locus YLR262C, strain YPT6, active compounds read low 1.07 | locus YLR268W, strain sec22, active compounds read low 1.02 | locus YLR320W, strain mms22, active compounds read low 0.977 | locus YLR330W, strain CHS5, active compounds read low 1.01 | locus YLR342W, strain FKS1 (second series), active compounds read low 0.997 | locus YLR342W, strain FKS1, active compounds read low 1.03 | locus YLR357W, strain rsc2, active compounds read low 0.993 | locus YLR370C, strain arc18, active compounds read low 1 | locus YLR371W, strain rom2, active compounds read low 1.02 | locus YLR384C, strain iki3, active compounds read low 0.998 | locus YLR418C, strain cdc73, active compounds read low 1.04 | locus YML016C, strain PPZ1, active compounds read low 1.01 | locus YML032C, strain rad52, active compounds read low 1.01 | locus YML120C, strain ndi1, active compounds read low 1.03 | locus YML124C, strain tub3, active compounds read low 1.02 | locus YMR058W, strain fet3, active compounds read low 1.01 | locus YMR078C, strain ctf18, active compounds read low 1.04 | locus YMR125W, strain sto1, active compounds read low 0.999 | locus YMR129W, active compounds read low 1 | locus YMR205C, strain PFK2, active compounds read low 1.01 | locus YMR223W, strain ubp8, active compounds read low 1.02 | locus YMR231W, strain pep5, active compounds read low 0.999 | locus YMR307W, strain GAS1, active compounds read low 0.933 | locus YNL067W, strain RPL9B, active compounds read low 1.03 | locus YNL071W, strain lat1, active compounds read low 0.989 | locus YNL128W, strain TEP1, active compounds read low 0.983 | locus YNL153C, strain GIM3, active compounds read low 1 | locus YNL175C, strain NOP13, active compounds read low 0.996 | locus YNL183C, strain NPR1, active compounds read low 0.972 | locus YNL197C, strain WHI3, active compounds read low 0.978 | locus YNL209W, strain ssb2, active compounds read low 0.989 | locus YNL224C, strain SQS1, active compounds read low 1.01 | locus YNL233W, strain BNI4, active compounds read low 1.02 | locus YNL248C, strain rpa49, active compounds read low 0.994 | locus YNL250W, strain rad50, active compounds read low 1.04 | locus YNL271C, strain bni1, active compounds read low 1.03 | locus YNL298W, strain CLA4, active compounds read low 1.02 | locus YNL307C, strain MCK1, active compounds read low 1.03 | locus YNL322C, strain KRE1 (second series), active compounds read low 0.999 | locus YNL322C, strain KRE1, active compounds read low 1 | locus YNR049C, strain mso1, active compounds read low 1 | locus YNR052C, strain pop2, active compounds read low 1.02 | locus YOL006C, strain TOP1, active compounds read low 1.1 | locus YOL012C, strain htz1 1.89 | locus YOL147C, strain pex11, active compounds read low 1.03 | locus YOR001W, strain rrp6, active compounds read low 1.05 | locus YOR061W, strain CKA2, active compounds read low 1.02 | locus YOR069W, strain VPS5, active compounds read low 1.01 | locus YOR070C, strain gyp1, active compounds read low 0.99 | locus YOR080W, strain dia2, active compounds read low 1.01 | locus YOR083W, strain WHI5 (second series), active compounds read low 1 | locus YOR083W, strain WHI5, active compounds read low 0.994 | locus YOR106W, strain vam3, active compounds read low 1.04 | locus YOR136W, strain idh2, active compounds read low 1.03 | locus YOR144C, strain elg1, active compounds read low 1.02 | locus YOR184W, strain ser1, active compounds read low 1.02 | locus YOR231W, strain MKK1, active compounds read low 1.02 | locus YOR265W, strain rbl2, active compounds read low 1.01 | locus YOR270C, strain vph1, active compounds read low 1.03 | locus YOR290C, strain snf2, active compounds read low 0.97 | locus YOR316C, strain cot1, active compounds read low 1.02 | locus YPL051W, strain arl3, active compounds read low 1.02 | locus YPL055C, strain LGE1, active compounds read low 1.01 | locus YPL078C, strain atp4, active compounds read low 1.05 | locus YPL106C, strain sse1, active compounds read low 0.986 | locus YPL240C, strain hsp82, active compounds read low 1.01 | locus YPL241C, strain CIN2, active compounds read low 1 | locus YPL256C, strain CLN2, active compounds read low 1.02 | locus YPR119W, strain clb2, active compounds read low 1.02 | locus YPR141C, strain kar3, active compounds read low 1.03 | locus YPR163C, strain tif3, active compounds read low 1.02 | locus YPR167C, strain met16, active compounds read low 1.03 | strain wtn01, active compounds read low 1.01
